Results filed as inconclusive are left out. Entries that show only a call come without a potency. A number with no mark means an inactive call. The source made the active and inactive calls. Calls come from the whole dose curve.
Assay: p53 small molecule agonists, cell-based qHTS assay with rat liver microsomes (AID 1963578)
Conditions: HCT-116 p53RE-bla, beta-lactamase ratio, 16 h; series mostly up to 66 µM
Source text: U.S. Tox21 Program National Center for Advancing Translational Sciences [NCATS] Division of Preclinical Innovation [DPI] U.S. Environmental Protection Agency [EPA] National Institutes of Environmental Health Sciences [NIEHS] National Toxicology Program [NTP] U.S. Food and Drug Administration [FDA] Tox21 Assay Overview: p53, a tumor suppressor protein, is activated following cellular insult, including DNA damage and other cellular stresses. The activation of p53 regulates cell fate by inducing DNA repair, cell cycle arrest, apoptosis, or cellular senescence. The activation of p53, therefore, is a good indicator of DNA damage and other cellular stresses. […] The activation of the reporter gene under culture conditions can be detected by fluorescence intensity. This cell line was used to screen the Tox21 10K compound library in the condition of presence of rat liver microsomes and to identify agonists that activate the p53 signaling pathway after in vitro metabolic activation (Ooka et al., Archive of Toxicology 96:1975-1987, 2022).
Tox21 Assay Protocol Summary: The p53RE-bla cells were dispensed at 4,000cells/3ul/well in 1536-well black-clear bottom plates. After the assay plates were incubated at 37 C, 5% CO2 incubator for 5 hours, 23 nL of compounds dissolved in DMSO, positive controls or DMSO only was transferred to the assay plate. Following compound addition, 3 uL of rat liver microsomes (Molecular Toxicology, Boone, NC) at final concentration of 0.5 mg/mL and 1uL of Beta-Nicotinamide adenine dinucleotide 2-phosphate (NADPH) at final concentration of 0.5 mg/mL were transferred to the assay plate. The plates were incubated at 37 C for 16 hours. 1 uL of LiveBLAzer detection mixture was added to each well and the plates were incubated at room temperature in the dark for 2 h.
In the case of Cc1nc(C2CCCCC2)c(-c2ccc(S(N)(=O)=O)c(F)c2)o1, the Potency is reported as “inactive”.
For C=CC/C=C/C, the Potency was “inactive”.
With CCCCNc1ccc(NCCCC)c2c1C(=O)c1ccccc1C2=O the activation was 1.5% [at 13.6 µM].
In the case of CC(C)C(=O)Nc1cccc(C(F)(F)F)c1, the Potency is reported as “inactive”.
With C/C(=N\O)c1ccc(OCC(=O)N2CCCCC2)cc1 the Potency was “inactive”.
With CC(C)(O)c1ccccc1 the Potency was “inactive”.
CN1C[C@@H]2C[C@H]1CN2c1cc2c(cc1F)c(=O)c(C(=O)O)cn2C1CC1 gave an activation of 1.2% [at 13.6 µM].
In the case of CCCCCCCCCCCc1ccccc1, the Potency is reported as “inactive”.
With Clc1cccnc1 the Potency was “inactive”.
For OC1(c2ccccc2)CCNCC1, the Potency was “inactive”.
In the case of Cc1nnc(C(=O)NC(C)(C)c2nc(C(=O)NCc3ccc(F)cc3)c(O)c(=O)n2C)o1, the Potency is reported as “inactive”.
In the case of CCCCCCCCOC(C)=O, the Potency is reported as “inactive”.
For O=C(/C=C/c1ccccc1)OCCCc1ccccc1, the Potency was “inactive”.
For CCCC1CCCC(=O)O1 (stereo not given), the Potency was “inactive”.
In the case of Cc1cccc(C)c1NC(=O)c1cc(S(N)(=O)=O)c(Cl)cc1O, the Potency is reported as “inactive”.
In the case of C1CCN(CN2CCCCC2)CC1, the Potency is reported as “inactive”.
With C[N+](C)(C)CC(O)CC(=O)[O-] (stereo not given) the Potency was “inactive”.
For OCC(F)(F)F, the Potency was “inactive”.
In the case of CCOc1ccccc1N, the Potency is reported as “inactive”.
In the case of O=C(Cn1ccnc1[N+](=O)[O-])NCCO, the Potency is reported as “inactive”.
For CCCCCCCC/C=C\CCCCCCCCN, the Potency was “inactive”.
In the case of CC(=O)Nc1ccc(C)c(Cl)c1, the Potency is reported as “inactive”.
In the case of CCCCCCCCCCCCCCCCCCOCCO, the activation is reported as 0.0249% [at 13.6 µM].
For O=C(OCC(O)CO)c1ccccc1Nc1ccnc2c(C(F)(F)F)cccc12 (stereo not given), the Potency was “inactive”.
For CC1=CC[C@H](C(C)C)C=C1, the Potency was “inactive”.
In the case of Cc1cc2c(cc1S(N)(=O)=O)S(=O)(=O)CCC2, the Potency is reported as “inactive”.
For NCC(=O)O, the activation was 1.19% [at 13.6 µM].
In the case of NC(=O)C(=O)N/N=C/c1ccc([N+](=O)[O-])o1, the Potency is reported as “inactive”.
For CCOC(=O)C(C)(C)C, the Potency was “inactive”.
With CC1(C)CCC(C)(C)c2cc(NC(=O)c3ccc(C(=O)O)cc3)ccc21 the Potency was “inactive”.
With O=c1c2ccccc2nnn1CCl the Potency was “inactive”.
With CN(C)CCC[C@@]1(c2ccc(F)cc2)OCc2cc(C#N)ccc21 the Potency was “inactive”.
With C1CC(COCC2CO2)CCC1COCC1CO1 (stereo not given) the Potency was “inactive”.
In the case of CC(C(=O)O)c1cccc(Oc2ccccc2)c1 (stereo not given), the Potency is reported as “inactive”.
For CCOC(=O)COc1cc(-n2ncc(C(F)(F)F)c(C)c2=O)c(F)cc1Cl, the Potency was “inactive”.
In the case of CC(C)(C)NCC(O)COc1ccc(NC(=O)NC2CCCCC2)cc1 (stereo not given), the Potency is reported as “inactive”.
With O=C(O)P(=O)(O)O the Potency was “inactive”.
In the case of CCC(CO)(CO)COCC(CC)(CO)CO, the Potency is reported as “inactive”.
For CC1(N)CCC(C(C)(C)N)CC1 (stereo not given), the Potency was “inactive”.
For CCOCCOCCOC(C)=O, the Potency was “inactive”.

Source: PubChem BioAssay (Tox21)
